Measured values published in article PMC9574860, “Chemical Toolkit for PARK7: Potent, Selective, and High-Throughput” (Journal of Medicinal Chemistry, 2022).
Screen size: about 7,900 compounds; about 400 (5.1%) showed an effect of 50% or more. The full list was thinned out, with strong results kept by preference.

biological target: Parkinson's disease protein 7 (PARK7/DJ1) (human, UniProt Q99497); experiment: primary screen, percent inhibition; read as competition with a fluorescent probe by fluorescence polarization; higher = more effect of the substance; conditions: 100 µM
Sequence (Q99497 whole entry, looked up, the tested form may be a part): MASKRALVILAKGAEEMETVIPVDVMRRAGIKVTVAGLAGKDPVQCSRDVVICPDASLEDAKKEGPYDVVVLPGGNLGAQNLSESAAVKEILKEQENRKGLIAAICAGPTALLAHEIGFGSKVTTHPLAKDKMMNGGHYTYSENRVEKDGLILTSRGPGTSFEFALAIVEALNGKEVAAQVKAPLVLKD
In short: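 Fluorescence-polarization probe displacement (JYQ-107, 20 nM final, 2 h) after 2 h preincubation of PARK7 (0.2 μM final) with each fragment at 100 μM final. Read-out ex/em 480/520 nm; remaining activity derived from FP signal loss relative to reference controls.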

Row | Compound | Inhibition % [%]
1 | CN(C)S(=O)(=O)c1ccc(NC(=O)CCl)cc1 | 84.2
2 | CN(CC(=O)Nc1cccc(Cl)c1)C(=O)CCl | 93.8
3 | CC(=O)Nc1ccc(NC2SC(=O)NC2=O)cc1 (centres unmarked) | 66.6
4 | COc1cc(NC(=O)CCl)c(Cl)cc1C(=O)O | 13.3
5 | CCCc1cc(=O)[nH]c(S)n1 | 8.86
6 | C=CC(=O)NCC1CCCc2ccccc21 (centres unmarked) | 4.88
7 | COc1cc(OC(F)F)ccc1B1OC(C)(C)C(C)(C)O1 | -1.65
8 | O=C(CCl)N1CCCCCC1 | 14.9
9 | CC1=NOC(=O)C1CCC(=O)O (centres unmarked) | 8.64
10 | O=C(CCl)c1cnc(N2CCCCC2)s1 | 8.03
11 | CN(C)S(=O)(=O)c1ccc(NC(=O)CCCl)cc1 | 7.94
12 | CC1(C)OB(c2ccc(N)cc2)OC1(C)C | 5.89
13 | O=C(C1CCOCC1)N1CCC(S(=O)(=O)F)C1 (centres unmarked) | 19.5
14 | O=C(N1CCc2sccc2C1)n1ccnc1 | 15.4
15 | O=S(=O)(c1cc(Cl)ccc1Cl)n1ccnc1 | 7.81
16 | c1cc2ccc(OCC3CO3)cc2[nH]1 (centres unmarked) | 5.75
17 | CCc1cnccc1C(=O)N1CCCC(C2OCCO2)C1 (centres unmarked) | 12.5
18 | Fc1ccccc1OCC1CO1 (centres unmarked) | 54.7
19 | CCC1CN(C(=O)CCl)CCO1 (centres unmarked) | 33.6
20 | N#Cc1cccc(N2CC(O)CC2c2ccccc2)n1 (centres unmarked) | 96.9
21 | CC1(C)OB(c2cccc3c2CCC3)OC1(C)C | 3.3
22 | COc1ccc(S(=O)(=O)n2ccc(C)n2)cc1C | 2.32
23 | O=C(CCl)Nc1ncc([N+](=O)[O-])s1 | 96.3

Row | Compound | Inhibition % [%]
24 | C=CC(=O)NC1CC(NC(=O)C2CCC2)C1 (centres unmarked) | 7.98
25 | O=C1CN(C(=O)CCl)CCN1 | 62.6
26 | O=C(C=Cc1nccs1)N1CCc2ccccc21 | 14.3
27 | Cc1nc2ccccc2nc1SC1CCOC1=O (centres unmarked) | 70.3
28 | CN(C)C(=O)Oc1ccc2c(c1)OCO2 | -4.08
29 | N#CC(=Cc1ccccc1)C(=O)O | 0.493
30 | C=CC(=O)Nc1nsc(N2CCCC2)n1 | 16
31 | N#Cc1ccc(Cl)cn1 | 8.27
32 | C=CC(=O)NCc1nnc2n1CCCC2C(F)(F)F (centres unmarked) | 8.99
33 | CC(C)(C(=O)CCl)N1C(=O)c2ccccc2C1=O | 5.76
34 | C=CC(=O)N(C)CC(=O)Nc1csc(C)n1 | 7.47
35 | O=C(CCl)N(C1CCCCC1)C1CCS(=O)(=O)C1 (centres unmarked) | 1.27
36 | CC(C)(C)Nc1cc(F)c(S(=O)(=O)F)cc1N | 7.67
37 | O=C(CCl)N1CCNCC1.O=C(O)C(F)(F)F | 7.16
38 | C=CC(=O)NCC1CCSC1 (centres unmarked) | 5.45
39 | Cc1ccc(S(=O)(=O)F)cc1 | 2.62
40 | CC1(C)OB(c2cccc(N)c2)OC1(C)C | 12.8
41 | C=CC(=O)N1CCN(CC)C(=O)C1(C)C | 2.96
42 | O=C(CCl)Nc1ccc(Cl)cc1Cl | 18
43 | O=C(CCCCl)N1CCCCC1 | 2.86
44 | COc1ccc(C2=CCN(C(=O)CCl)CC2)cc1 | 78.7
45 | N#CC(=Cc1cccc(Cl)c1Cl)C(N)=O | 8.01
46 | C#CC(=O)Cc1ccccc1 | 7.8

Row | Compound | Inhibition % [%]
47 | O=C(c1cccnc1S)N1CCOC2(CCCC2)C1 | 6.34
48 | Fc1ccc(C2=NOC(CCl)C2)cc1 (centres unmarked) | -2.86
49 | O=C(CCl)Nc1cccc(S(=O)(=O)N2CCCC2)c1 | 7.91
50 | O=c1onc(-c2ccccn2)n1C1C=CCCC1 (centres unmarked) | 5.08
51 | CC1(C)OB(c2cc(Cl)cc(Cl)c2)OC1(C)C | 81
52 | CC1(C)OB(c2ccco2)OC1(C)C | 7.09
53 | O=C(CCl)NC(=O)Nc1ccccc1F | -2.13
54 | O=C(O)c1cccc(S(=O)(=O)F)c1 | 95.1
55 | CC(=O)Nc1ccc(Sc2nccnc2C#N)cc1 | 18.2
56 | COc1cccc(CS)c1 | 15.4
57 | C=CC(=O)Nc1cccc(NC(C)=O)n1 | -0.654
58 | Cc1cc(C)n(CC2CCCN2C2CC(C)OC2=O)n1 (centres unmarked) | -2.43
59 | CN(C#N)Cc1ccccc1 | 62.8
60 | C=CC(=O)N1CCN(C(=O)OCC(C)C)CC1 | 11.5
61 | O=C(CCl)NNC(=O)c1cccs1 | 7.74
62 | Cn1cc(S(=O)(=O)Oc2cccc(F)c2)c(=O)n(C)c1=O | 5.3
63 | CC(C)N1CCN(c2oc(-c3ccco3)nc2C#N)CC1 | 10
64 | C=CC(=O)Nc1cnn(C(C)C)c1C1CC1 | 10.5
65 | Cc1sc(NC(=O)CCl)c(C)c1C | 56.3
66 | Cc1noc(C)c1Cn1c(-c2ccccn2)noc1=O | 0.962
67 | N#Cc1nc(F)ccc1O | 55.2
68 | COc1ccccc1CCNC(=O)CCl | 15.8
69 | Cc1cc(C(=O)CCl)c(C)n1-c1ccc2c(c1)OCCO2 | 63.9

Row | Compound | Inhibition % [%]
70 | C=CC(=O)NC1CCCN(c2cccnc2)C1=O (centres unmarked) | 15.4
71 | C=CC(=O)Nc1cc(NC(=O)C2CCC2)ccc1F | 19.5
72 | Cc1ccc(CN(C)C(=O)CCl)c(C)c1 | 65.7
73 | C=CC(=O)Nc1cnn(C2CCOCC2)c1C | 8.19
74 | C=CCOc1ccc(Cl)c(C#N)n1 | 4.33
75 | Cc1ccc2oc(C#N)nc2c1 | 9.34
76 | C=CC(=O)NC1CC(OCC)C12CCCC2 (centres unmarked) | 8.99
77 | Cn1ncc(C(=O)Nc2cccc(S(=O)(=O)F)c2)c1C#N | 4.68
78 | CN(C(=O)CCl)c1nc2ccccc2s1 | 3.42
79 | COc1ccc(S(=O)(=O)F)cc1O | 54
80 | CCc1ccc(C=CS(=O)(=O)Nc2onc(C)c2C)cc1 | 4.3
81 | C=CC(=O)N1CCC(S(=O)(=O)C(C)C)CC1 | 5.57
82 | N#CC1(CCCl)CCCCC1 | 3.15
83 | COC(=O)c1c(NC(=O)CCl)sc(C)c1C | 10.8
84 | N#Cc1ccc(NC(=O)CCCl)cc1 | 9.81
85 | COc1ccc(N2CCN(C(=O)CCl)CC2)cc1 | 28.8
86 | C=CC(=O)Nc1cccc(C(F)(F)F)c1 | 9.31
87 | O=C(CCl)N1CCCc2ccccc21 | 69.2
88 | Cc1ccc(F)c(N(C#N)Cc2nnc(C)o2)c1 | 69
89 | O=C(CCl)N1CCc2ccccc21 | -0.66
90 | Cl.O=C(CCl)N1CCN(Cc2cccs2)CC1 | 3.64
91 | Cc1ccc(NC(=O)CN(C)C(=O)CCl)cc1 | 96.5
92 | O=S(=O)(F)c1ccccc1Br | 44.3

Row | Compound | Inhibition % [%]
93 | Cc1cccc2c(=O)[nH]c(C(Cl)=Cc3ccnn3C)nc12 | 6.42
94 | C=CC(=O)Nc1cccc(OC(F)F)c1 | 4.3
95 | CC1CC(Sc2nnc(-c3ccco3)o2)C(=O)O1 (centres unmarked) | 1.96
96 | CC(C)(C)OC(=O)N1CCOc2cccc(B3OC(C)(C)C(C)(C)O3)c2C1 | 3.79
97 | CC(C)c1ccc(NC(=O)Cn2cnc(C#N)n2)cc1 | 22.6
98 | O=C(CCl)NC(=O)c1cccc([N+](=O)[O-])c1 | 31.5
99 | Cc1cccc(OCCNC(=O)CCl)c1 | 12.5
100 | CN(CC(=O)Nc1ccc(F)cc1)C(=O)CCl | 94.2
101 | O=S(=O)(F)c1nc2ccccc2s1 | 12.9
102 | C=CC(=O)N1CCC[C@H]1C(=O)NC | 4.18
103 | Cl.O=C(CCl)NCC(c1ccccc1Cl)N1CCCC1 (centres unmarked) | 3.25
104 | C=CC(=O)N1C[C@H](CC)CC[C@H]1C (racemic) | 10.5
105 | CN(CCOc1ccccc1F)c1cccnc1C#N | 40.3
106 | C=CC(=O)NC1CCCc2c1cnn2CC (centres unmarked) | 8.99
107 | O=C(CCc1ccc(S(=O)(=O)F)cc1)N1CCCCC1 | 12.4
108 | O=C(CCCl)Nc1ccc2c(c1)OCO2 | 13.1
109 | O=C(c1cc(F)cc(F)c1)N1CCCCC1C1OCCO1 (centres unmarked) | 3.28
110 | Cc1cc(-n2c(C)cc(C(=O)CCl)c2C)no1 | 7.75
111 | CSC1(CNc2cccc(C#N)n2)CCC1 | 11.9
112 | O=C1OCCC1Sc1nnc(-c2ccncc2)o1 (centres unmarked) | 6.02
113 | CC1(C2CC2)CCN(c2cncc(C#N)n2)CC1 | 6.7
114 | CC1(C)OB(c2ccc(C3CCC(=O)N3)cc2)OC1(C)C (centres unmarked) | 6.79
115 | Nc1ccc(NC(=O)Oc2ccccc2)cc1 | 11.2

Row | Compound | Inhibition % [%]
116 | O=C1NC(=O)C(CCS)N1 (centres unmarked) | 26.8
117 | O=C(CCl)NCCc1ccc2c(c1)OCCO2 | 47.9
118 | C=CC(=O)NCC1(C)OCCc2sccc21 (centres unmarked) | 16.4
119 | O=C(CCCl)N1CCc2sccc2C1 | 33.2
120 | O=C(CCl)Nc1ccc2c(c1)OCCCO2 | 57.7
121 | CNC(=O)c1cc(C(=O)CCl)cn1C | 5.61
122 | CC1CCC(N(C)C(=O)CCl)CC1 (centres unmarked) | 101
123 | N#Cc1cc(Cl)ccn1 | 52.6
124 | O=C(CCl)C1CCOCC1 | 99
125 | CC1(C)NC(=O)C1(C)C | 2.57
126 | O=C(CCl)N1CCN(C(=O)c2cccs2)CC1 | 40.3
127 | C=CC(=O)NCC1CCSCC1 | 2.54
128 | O=S(=O)(F)CCn1nnc(-c2ccccc2)n1 | 35.7
129 | Cc1cccc(NC(=O)CCl)c1 | 8.99
130 | O=C(CCl)N1CCCC1=O | 79.2
131 | CN(C(=O)CCl)C1CCS(=O)(=O)C1 (centres unmarked) | 8.14
132 | O=C(c1ccccc1)N1CCN(C(=O)n2ccnc2)CC1 | 2.18
133 | O=C(CCl)N1c2ccccc2CCc2ccccc21 | 61
134 | N#Cc1nc(N2CCCC(N3CCNC3=O)C2)ccc1Cl (centres unmarked) | 1.45
